High-throughput results: PubChem BioAssay, Broad Institute
SUMO Mot1 rescue: inhibitors of SUMOylation pathway: yeast Mot1-301 growth rescue; S. cerevisiae Mot1-301 growth rescue, ATP luminescence, 38.5C; percent above DMSO median, 100 means doubled; growth rescue, % at 18.8 µM; actives 1% (n = 320,000);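 active = every valid replicate shows activation above 250% relative to neutral control wells; inactive = the rest, any valid replicate at or below 250%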;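 also: OY570 slx delta 5 strain wells were the positive control but not used for scaling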
CASP6 VEID inh: caspase-6 (human) enzyme inhibition | P55212 | purified caspase-6, Z-VEID-R110 cleavage fluorescence | inhibition, % at 12.5 µM | actives 0.53% (n = 350,000);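 active = mean inhibition across replicates at least about 35%, with every replicate also reaching that limit, limit read from the data; inconclusive = only one of the two criteria met; inactive = neither criterion met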;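 also: 0% = median of neutral control wells and 100% = no fluorescence left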
ALR H2O2 inh: inhibitors of human sulfhydryl oxidase ALR | P55789 | purified ALR, DTT oxidation, H2O2 HRP-luminol luminescence | inhibition, % (no concentration beside the values) | actives 3.8% (n = 290,000);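 active = mean replicate inhibition above about 79%, with every replicate also reaching it, limit read from the data; inconclusive = only one of the two criteria met; inactive = mean below limit and not every replicate reaching it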
CDK5 inh: inhibitors of human CDK5/p35 kinase; Q00535+Q15078; Recombinant CDK5/p35, ADP-Glo luminescence, 60 min; inhibition, % at 10 µM; actives 0.01% (n = 330,000); AID 488839;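 active = highest replicate inhibition of at least 50% and at least 75% of replicates reaching 50%; inconclusive = only one of the two criteria met; inactive = both criteria failed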;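 also: plate controls were DMSO neutral control for no effect and GW8510 at 10 µM for full effect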
N-glyco inh: blocks N-linked glycosylation in D54 reporter cells; D54 ERlucT glycosylation luciferase reporter, 24 h; percent of 100 nM tunicamycin response; reporter increase, % at 12.5 µM; actives 0.23% (n = 360,000); AID 588692;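 active = mean luciferase reporter signal, scaled so untreated is 0 and the glycosylation-blocking control 100, at or above a set limit in every replicate; inconclusive = mean reaches the limit but not every replicate does; inactive = mean below the limit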;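 also: luciferase carries N-glycosylation sites so blocking glycosylation raises the light; 0% = median of neutral control wells and 100% = median of 100 nM tunicamycin wells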
NSD2 inh: NSD2 (human) methyltransferase inhibition. O96028. NSD2 peptide methylation, AlphaScreen, 120 min. inhibition, % at 12.5 µM. actives 0.54% (n = 310,000). AID 743445; in the data active = inhibition above about 50%
Target sequence (O96028 whole entry, looked up): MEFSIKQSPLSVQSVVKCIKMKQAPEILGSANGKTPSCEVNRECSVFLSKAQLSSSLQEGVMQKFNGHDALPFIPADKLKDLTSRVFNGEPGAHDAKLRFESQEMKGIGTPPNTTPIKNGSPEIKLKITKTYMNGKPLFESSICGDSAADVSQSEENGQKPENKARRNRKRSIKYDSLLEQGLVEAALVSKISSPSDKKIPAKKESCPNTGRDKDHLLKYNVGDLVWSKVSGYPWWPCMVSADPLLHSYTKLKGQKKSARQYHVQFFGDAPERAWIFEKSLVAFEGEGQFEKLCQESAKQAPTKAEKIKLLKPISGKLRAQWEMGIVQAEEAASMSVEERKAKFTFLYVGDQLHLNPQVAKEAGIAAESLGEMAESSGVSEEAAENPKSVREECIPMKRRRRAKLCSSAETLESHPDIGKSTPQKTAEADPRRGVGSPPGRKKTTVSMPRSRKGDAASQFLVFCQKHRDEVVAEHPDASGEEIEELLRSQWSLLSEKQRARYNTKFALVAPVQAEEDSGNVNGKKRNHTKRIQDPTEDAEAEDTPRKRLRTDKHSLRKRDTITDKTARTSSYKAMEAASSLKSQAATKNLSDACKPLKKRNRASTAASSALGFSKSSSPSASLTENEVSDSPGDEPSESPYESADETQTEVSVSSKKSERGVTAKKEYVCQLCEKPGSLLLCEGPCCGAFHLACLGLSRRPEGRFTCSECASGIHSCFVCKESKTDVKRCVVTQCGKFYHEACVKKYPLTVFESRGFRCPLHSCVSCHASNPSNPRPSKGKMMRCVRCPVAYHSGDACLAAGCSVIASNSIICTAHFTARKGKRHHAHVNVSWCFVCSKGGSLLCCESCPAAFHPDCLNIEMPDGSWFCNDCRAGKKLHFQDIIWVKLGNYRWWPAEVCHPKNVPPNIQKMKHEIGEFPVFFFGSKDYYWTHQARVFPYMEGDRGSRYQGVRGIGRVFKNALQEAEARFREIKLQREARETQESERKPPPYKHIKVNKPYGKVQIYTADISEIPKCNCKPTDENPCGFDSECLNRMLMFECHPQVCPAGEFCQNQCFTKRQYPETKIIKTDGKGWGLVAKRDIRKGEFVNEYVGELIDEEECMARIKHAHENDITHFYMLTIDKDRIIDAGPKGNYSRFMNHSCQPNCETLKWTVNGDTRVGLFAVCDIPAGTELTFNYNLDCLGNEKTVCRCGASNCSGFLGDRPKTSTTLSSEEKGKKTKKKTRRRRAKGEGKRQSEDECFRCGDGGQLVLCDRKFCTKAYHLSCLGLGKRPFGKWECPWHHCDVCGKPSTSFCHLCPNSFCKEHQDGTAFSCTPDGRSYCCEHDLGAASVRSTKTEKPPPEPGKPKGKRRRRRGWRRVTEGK
Yeast Mot1 SUMO: SUMO pathway inhibitors in yeast Mot1-301 growth; shares compounds with SUMO Mot1 rescue; S. cerevisiae Mot1-301 galactose growth, ATP luminescence, 24 h; -100 = growth of slx-deleted rescue strain; growth activity, percent, % at 42 µM; 2,300 tested, under 10 active; AID 493004;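 active = Signal drops as the depositor expects, and the fitted half-maximal dose is no more than ten times the top valid tested dose; inconclusive = Poor fit, or a flat curve whose signal drops by 30% to 70%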;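 also: more negative values mean stronger growth rescue toward the control strain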
* marks the source's active call; other numbers are inactive results; u = inconclusive; x = not tested or not shown; + = active, no number; ! = not confirmed by another sample. Only some compounds are listed: those with a hit (about 3.9% of all), similar ones and a draw of the others.

SMILES	SUMO Mot1 rescue	CASP6 VEID inh	ALR H2O2 inh	CDK5 inh	N-glyco inh	NSD2 inh	Yeast Mot1 SUMO
Cc1ccc(NC(=O)Nc2cccs2)c(Cl)c1	1	x	5	0	0	8	x
O=C(Nc1ccc(Cl)cc1)Nc1ccccc1C(=O)O	7	3	14	0	-15	-8	x
O=C(Cc1ccc(F)cc1)N1CCN(c2ccc(F)cc2)CC1	-17	1	x	0	-1	1	x
C1CCc2nc3c(nc2C1)CCCC3	-4	-3	-6	-1	-1	x	x
C[C@@H]1CN([C@H](C)CO)C(=O)c2cc(-c3ccccc3F)cnc2O[C@H]1CN(C)C(=O)NC1CCCC1	x	-1	x	x	x	x	x
O=[N+]([O-])c1ccccc1CNc1ccc(F)c(Cl)c1	12	2	x	-2	-2	3	x
COc1ccc2c(C(=O)CN3CC(C)OC(C)C3)c[nH]c2c1 (configuration not stated)	390*	x	-6	1	2	1	0
CC=Cc1ccc2n(c1=O)C[C@H]1[C@H](CO)[C@@H](C(=O)N3CCCCC3)[C@@H]2N1CC1CCCC1 (mixture of isomers)	x	1	x	x	x	x	x
CCOC(=O)C1(Cc2ccccc2C)CCCN(C(=O)CCn2nccc2C)C1 (configuration not stated)	242	0	0	-1	2	4	x
CN(CC(=O)NCc1cccs1)S(=O)(=O)c1cccc2nsnc12	436*	x	-11	0	0	3	0
COCC#Cc1ccc2c(c1)O[C@@H](CN(C)CC1CCOCC1)[C@@H](C)CN([C@@H](C)CO)S2(=O)=O	x	0	x	x	x	x	x
CCN(CC)CCCN1C(=O)C(=O)/C(=C(/O)c2ccccc2)C1c1cc(OC)ccc1OC (configuration not stated)	685*	x	-9	-2	0	9	0
CCn1c(C)c(C(C)=O)c(N2CCN(c3ccc(F)cc3)CC2)nc1=S	917*	12	56	1	-3	26	0
O=S(=O)(NCc1ccccc1)c1ccc(S(=O)(=O)N(Cc2ccccn2)Cc2ccco2)cc1	841*	x	2	5	-4	-1	0
CCOc1ccc(Br)cc1S(=O)(=O)N1CCC(C(N)=O)CC1	438*	-1	-9	1	1	6	0
C[C@H](CO)N1C[C@H](C)[C@H](CN(C)S(=O)(=O)c2cn(C)cn2)OCCCC[C@H](C)Oc2ccc(NC(=O)CCC(F)(F)F)cc2C1=O	x	-3	x	x	x	x	x
C[C@H](CO)N1C[C@H](C)[C@H](CN(C)S(=O)(=O)c2ccccc2)Oc2ccc(NC(=O)CCC(F)(F)F)cc2CC1=O	x	0	x	x	x	x	x
CC(=O)N1CCCc2cc(S(=O)(=O)Nc3ccc(C)cc3C)ccc21	474*	1	8	1	-3	-1	0
O=C(C[C@@H]1CC[C@@H]2[C@H](COC[C@H](O)CN2C(=O)Nc2ccc(Cl)cc2)O1)NC1Cc2ccccc2C1	x	1	x	x	x	x	x
Cc1ccc(C)c(OCCCC(=O)N2CCOCC2)c1	689*	0	-12	0	-1	0	1
O=C(O)CSc1ncnc2sc(-c3ccccc3)cc12	525*	1	-5	0	3	-4	0
Cc1cc(C(=O)CN2C(=O)NC3(CCCc4ccccc43)C2=O)c(C)n1Cc1ccccc1 (configuration not stated)	5	x	31	0	1	0	x
Cc1nc2ccc(NC(=O)c3ccco3)cc2s1	363*	-1	x	1	1	0	0
Cn1nnnc1NCc1ccc(Cl)cc1	x	6	x	-1	5	5	x
COc1ccc(NC(=O)C2CCCN2S(=O)(=O)c2cccc3cccnc23)cc1OC (configuration not stated)	414*	1	-14	3	1	7	0
SMILES	SUMO Mot1 rescue	CASP6 VEID inh	ALR H2O2 inh	CDK5 inh	N-glyco inh	NSD2 inh	Yeast Mot1 SUMO
COCC(=O)N1C[C@@H](C)[C@@H](OC)CN(C)C(=O)c2cc(NC(=O)NC(C)C)ccc2OC[C@H]1C	x	0	x	x	x	x	x
CCCOC(=O)C1=C(C)N(C)C(=O)NC1c1cc2c(cc1[N+](=O)[O-])OCO2 (configuration not stated)	354	18	12	-1	-2	12	x
COc1ccccc1C(=O)CSc1nccn1C	9	-2	x	3	3	5	x
Cc1sc2nc(SCC(=O)NCCOCCO)n(C)c(=O)c2c1C	983*	x	-6	0	0	-1	0
Cc1cc(NC(=O)CSc2ncccn2)no1	-7	3	11	2	3	2	x
COc1cccc(CNC(=O)CCCn2nc(C)c3c(C)n(-c4ccccc4)nc3c2=O)c1	531*	1	-3	3	-1	0	0
Nc1ccccc1C(=O)N=Nc1[nH]c(N)c2ccccc12	3	1	-3	-1	-6	1	x
COc1ccc(CCC(=O)Nc2ccc3c(c2)OCO3)cc1	563*	4	x	-1	-1	1	-1
COc1ccc(NC(=O)Nc2ccc3c(c2)[C@@H]2C[C@@H](CC(=O)NC4CCCC4)O[C@@H](CO)[C@@H]2O3)cc1	x	-1	x	x	x	x	x
Cc1ccc(S(=O)(=O)Cc2ccc(C(=O)N3CCN(c4ccccn4)CC3)o2)cc1	537*	3	97*	1	2	x	0
CCCCc1n[nH]c(=S)n1Cc1ccc(C)cc1	+	3	9	0	2	x	1
O=[N+]([O-])c1cncc([N+](=O)[O-])c1Nc1ccccc1Cl	813*	3	-48	1	3	15	0
CCOC(=O)c1cc(C#N)c(Oc2ccccc2OC)nc1-c1ccccc1	+	x	0	0	1	-3	0
NN1C(=O)c2cccc3c(C(=O)O)ccc(c23)C1=O	-22	x	-3	-1	1	0	x
C[C@@H]1CN([C@H](C)CO)C(=O)c2cc(/C=C/c3ccccc3)cnc2O[C@@H]1CN(C)C(=O)c1ccc2c(c1)OCO2	x	1	x	x	x	x	x
Cc1cccc(CCNC(=O)COc2cc(=O)n(C)c3ccccc23)c1	7	1	-20	-3	1	-2	x
CCC(=O)N(C)C[C@H]1Oc2cc(-c3ccccc3C)ccc2S(=O)(=O)N([C@H](C)CO)C[C@H]1C	x	-1	x	x	x	x	x
